In PubChem BioAssay (EPA / NIEHS):
Active and inactive are the calls of the source. How the source made its calls: active means hit-call score of the fitted dose curve at least 0.9, where 1 is the maximum; inactive means score below 0.9.

read-out: urokinase plasminogen activator (uPA), PLAU (gene 5328); test: BSK_BE3C_uPA: BioMAP Diversity Plus: BE3C Assay for urokinase plasminogen activator (uPA) Biomarker Activity (AID 2283038); conditions: primary human bronchial epithelial cells; actives raise or lower the signal;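 on outcome: uPA read one day after compound addition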
Experimental: BSK_BE3C is a cell-based, multiplexed-readout assay that uses bronchial epithelial cell, a human lung primary cell, with measurements taken at 24 hours after chemical dosing in a 96-well plate.BSK_BE3CA is an assay component measured in the BSK_BE3C assay. It measures uPA antibody related to regulation of gene expression using ELISA technology.Data from the assay component BSK_BE3CA was analyzed into 1 assay endpoint. This assay endpoint, BSK_BE3CA, was analyzed with bidirectional fitting relative to DMSO as the negative control and baseline of activity. Using a type of binding reporter, gain or loss-of-signal activity can be used to understand changes in the signaling as they relate to the gene PLAU. Furthermore, this assay endpoint can be referred to as a primary readout, because this assay has produced multiple assay endpoints where this one serves a signaling function. To generalize the intended target to other relatable targets, this assay endpoint is annotated to the protease intended target family, where the subfamily is serine protease.
The levels of cell surface (or secreted, indicated by the prefix "s") biomarker endpoints were measured by ELISA. Overt cytotoxicity to cells in confluent adherent cultures (all systems other than the BT system) was assessed by measuring total protein levels using sulforhodamine B (SRB) staining in parallel cultures at the time of biomarker measurements, indicated as SRB endpoints. For proliferation assays for adherent cell types, individual cell types are cultured at sub-confluence and relative cell numbers quantified by SRB staining at time points optimized for each system (48 h: 3C and CASM3C systems; 72 h: BT and HDF3CGF systems; 96 h: SAg system). SRB was performed by staining cells with 0.1% SRB after fixation with 10% TCA and reading wells at 560 nm.Viability and proliferation of PBMC (T cells) was quantified by Alamar Blue reduction for the SAg and BT systems. For PBMC viability (referred to as PBMC Cytotoxicity within the assay endpoint names), cells were plated (75,000/well in a 96-well plate) and then chemical samples added for 1 h before addition of activators, SEB and TSST-1 (20 ng/mL final concentration each). Cells were incubated for 90 h. Then, Alamar Blue (20 uL/well) (Invitrogen, Cat DAL1100) was added for 6 h, and the plates were read with a fluorescence microplate reader at 546/580 nm (excitation/emission). For PBMC proliferation, cells were plated and activated as above but incubated for only 16 h prior to addition of Alamar Blue. Plates were read after 6 h.

Row | SMILES | AC50 | outcome
1 | [Cl-].[Cl-].[Hg+2] | 31.6 µM (active) | 
2 | Brc1ccc(Oc2ccccc2)cc1 |  | inactive
3 | CO[C@@H]1[C@H](OC(=O)NC(=O)CCl)CC[C@]2(CO2)[C@H]1[C@@]1(C)O[C@@H]1CC=C(C)C |  | inactive
4 | Nc1ccc([N+](=O)[O-])cc1 |  | inactive
5 | COC(=O)Nc1nc2ccccc2[nH]1 |  | inactive
6 | CS(=O)(=O)NC(=O)c1cc(Oc2ccc(C(F)(F)F)cc2Cl)ccc1[N+](=O)[O-] |  | inactive
7 | CC(C)(O)c1cnn2c(-c3ccc(F)c(-c4c(F)cccc4C#N)c3)cnc2n1 | 30.2 µM (active) | 
8 | Nc1ccc(Oc2ccc(N)cc2)cc1 |  | inactive
9 | Clc1ccc(C(c2ccc(Cl)cc2)C(Cl)(Cl)Cl)cc1 |  | inactive
10 | CCC12COCN1COC2 |  | inactive
11 | CC(C)(C)OOC(=O)c1ccccc1 |  | inactive
12 | C[C@]12C=CC3=C4CCC(=O)C=C4CC[C@H]3[C@@H]1CC[C@@H]2O |  | inactive
13 | C[N+](C)(C)CC1CO1 (stereo not given) |  | inactive
14 | Nc1ccc(Cl)cc1N |  | inactive
15 | CC(C)COC(=O)c1ccccc1C(=O)OCC(C)C |  | inactive
16 | CCCCOC(=O)c1ccccc1C(=O)OCc1ccccc1 |  | inactive
17 | Cc1ccc([N+](=O)[O-])cc1 |  | inactive
18 | CC(C)(C)OOC(C)(C)CCC(C)(C)OOC(C)(C)C |  | inactive
19 | Clc1ccc(C(c2ccc(Cl)cc2)C(Cl)Cl)cc1 |  | inactive
20 | CCCSC(=O)N(CCC)CCC |  | inactive

Row | SMILES | AC50 | outcome
21 | CNC(=O)Oc1cccc2c1OC(C)(C)C2 |  | inactive
22 | CC(C)(C)C(O)(CCc1ccc(Cl)cc1)Cn1cncn1 (stereo not given) |  | inactive
23 | O=C(Nc1ccccc1)c1ccccc1I |  | inactive
24 | CCCCCCCCCCCCCN1CC(C)OC(C)C1 (stereo not given) |  | inactive
25 | [O-][Cl+]O |  | inactive
26 | ClCCOCCCl |  | inactive
27 | Nc1ccc(Cc2ccc(N)cc2)cc1 |  | inactive
28 | COc1cc(C=O)cc2c1[C@H](COC(N)=O)[C@]1(OC(C)=O)ON2C[C@H]2[C@@H]1N2C(C)=O | 7.92 µM (active) | 
29 | O=C(Oc1ccc(Br)cc1)N1CCN2CCC1CC2 |  | inactive
30 | Cc1cccc(N)c1N |  | inactive
31 | Nc1cc(Cl)cc(C(=O)O)c1Cl |  | inactive
32 | O=[N+]([O-])c1ccc(Oc2ccc(Cl)cc2Cl)cc1 |  | inactive
33 | c1ccc(N=Nc2ccccc2)cc1 |  | inactive
34 | Nc1ccc(N=Nc2ccccc2)cc1 |  | inactive
35 | O=[N+]([O-])C(Br)(CO)CO | 4.02 µM (active) | 
36 | O=P(OCCCl)(OCCCl)OCCCl |  | inactive
37 | c1ccc2c(c1)oc1ccccc12 |  | inactive
38 | CC(C)N(Cc1ccccc1)C(=O)C(C)(C)C |  | inactive
39 | CN(C)c1ccc(C(=O)c2ccc(N(C)C)cc2)cc1 |  | inactive
40 | CCC[CH2][Sn]([Cl])([CH2]CCC)[CH2]CCC | 0.148 µM (active) | 
